Here are results for 20 compounds from PubChem BioAssay.

Test [1] can be described thus: antimalarial activity against Dd2 strain (AID 2302;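 active = growth inhibition above 50% at the single 2 µM test dose, taken to imply half-maximal potency below 2 µM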;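 also: 0% = DMSO untreated growth and 100% = chloroquine plus artemisinin killed control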). As to conditions: P. falciparum Dd2 in RBCs, LDH growth readout, 72 h; at 2 µM; stronger effect = higher value.
Test [2] can be described thus: human hepatoma cell viability loss – ATP luminescence, cytotoxicity control for P. falciparum antimalarial project, primary screen (AID 2303;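 active = inhibition above 50%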;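 also: 0% = DMSO wells and 100% = digitonin-killed cells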). As to conditions: HepG2 viability, 24-48 h, at 10 µM, stronger effect = higher value.
In test [3] the target is L-lactate dehydrogenase (Plasmodium falciparum (isolate CDC / Honduras)) (UniProt Q27743). Description: PfLDH activity inhibition – cell lysate, 3D7 strain, counter-screen for P. falciparum growth inhibition project (AID 2304).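 Also: 0% = vehicle and 100% = reference inhibitor.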 As to conditions: P. falciparum 3D7 crude extract, LDH APAD/NBT absorbance; at 2 µM; stronger effect = higher value. For orientation: Counterscreens check selectivity or assay interference.

The nature of test [4]: inhibition of 3D7 malaria parasite growth – strain 3D7 (AID 2306).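 Also: 0% = DMSO wells and 100% = chloroquine plus artemisinin control wells.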 Particulars: P. falciparum 3D7 erythrocytic growth, LDH absorbance, 72 h; at 2 µM; stronger effect = higher value.
Test [5] deals with Calcium-dependent protein kinase 1 (Plasmodium falciparum (isolate 3D7)) (UniProt P62344). Nature of the test: PfCDPK1 kinase inhibitors, biochemical, TCAMS library (AID 1159585; cut-off not given, nearly all actives have IC50 up to about 0.98 µM;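 also: inhibitors leave more ATP so luminescence rises with inhibition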). Particulars: recombinant PfCDPK1, Kinase-Glo ATP depletion luminescence. In general terms: Kinase-Glo reads ATP consumption through a luciferase reaction.
For test [6], the target named is Plasmodium falciparum protein kinase 6 (PK6, PF3D7_1337100) (UniProt Q8IDW1). Nature of the test: PfPK6 kinase inhibitors, biochemical, TCAMS library (AID 1159586). Particulars: recombinant PfPK6, Kinase-Glo ATP depletion luminescence.
Test [7] has as its target Protein kinase 7 (PK7), Plasmodium falciparum 3D7 (PF3D7_0213400) (UniProt Q7YTF7). Nature of the test: inhibition of Plasmodium PK7 catalytic activity – biochemical, TCAMS antimalarial set, Kinase-Glo luminescence (AID 1159587). Particulars: recombinant PfPK7, Kinase-Glo ATP depletion luminescence.
The target in test [8] is Calcium-dependent protein kinase 4 (Plasmodium falciparum (isolate 3D7)) (UniProt Q8IBS5). Description: PfCDPK4 kinase inhibitors, biochemical, TCAMS library (AID 1159588; cut-off not given, nearly all actives have IC50 up to about 0.91 µM). As to conditions: recombinant PfCDPK4, Kinase-Glo ATP depletion luminescence.

Structures are written as SMILES. Values without a mark were called inactive. For some of these results: Potency and affinity values are given separately. Activity calls are given as the source filed them. Unless noted, no rule for the calls is given here.

Sequence of Calcium-dependent protein kinase 1 (Plasmodium falciparum (isolate 3D7)) (P62344 whole entry, looked up): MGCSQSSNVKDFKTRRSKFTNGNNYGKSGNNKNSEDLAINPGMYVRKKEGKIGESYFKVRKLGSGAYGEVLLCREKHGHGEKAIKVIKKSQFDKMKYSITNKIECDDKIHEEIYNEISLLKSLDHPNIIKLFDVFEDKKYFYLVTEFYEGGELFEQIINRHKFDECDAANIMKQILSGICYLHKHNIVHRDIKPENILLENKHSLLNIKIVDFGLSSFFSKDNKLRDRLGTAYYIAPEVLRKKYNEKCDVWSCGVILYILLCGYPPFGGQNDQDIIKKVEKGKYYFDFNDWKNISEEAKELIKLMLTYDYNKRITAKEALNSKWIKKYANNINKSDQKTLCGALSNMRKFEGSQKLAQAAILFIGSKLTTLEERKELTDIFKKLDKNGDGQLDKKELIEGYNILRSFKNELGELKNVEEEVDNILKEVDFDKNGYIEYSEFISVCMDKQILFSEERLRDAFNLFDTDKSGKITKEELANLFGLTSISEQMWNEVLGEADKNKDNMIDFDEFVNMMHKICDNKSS
Sequence of Plasmodium falciparum protein kinase 6 (PK6, PF3D7_1337100) (Q8IDW1 1-305): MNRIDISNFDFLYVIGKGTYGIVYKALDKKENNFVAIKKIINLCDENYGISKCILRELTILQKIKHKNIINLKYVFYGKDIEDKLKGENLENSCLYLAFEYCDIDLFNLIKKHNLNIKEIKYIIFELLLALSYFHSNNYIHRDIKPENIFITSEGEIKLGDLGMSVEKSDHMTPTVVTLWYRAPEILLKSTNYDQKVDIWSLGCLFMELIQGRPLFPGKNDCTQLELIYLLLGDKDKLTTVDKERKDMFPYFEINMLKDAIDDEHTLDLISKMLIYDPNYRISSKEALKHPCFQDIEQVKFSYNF
Sequence of L-lactate dehydrogenase (Plasmodium falciparum (isolate CDC / Honduras)) (Q27743 whole entry, looked up): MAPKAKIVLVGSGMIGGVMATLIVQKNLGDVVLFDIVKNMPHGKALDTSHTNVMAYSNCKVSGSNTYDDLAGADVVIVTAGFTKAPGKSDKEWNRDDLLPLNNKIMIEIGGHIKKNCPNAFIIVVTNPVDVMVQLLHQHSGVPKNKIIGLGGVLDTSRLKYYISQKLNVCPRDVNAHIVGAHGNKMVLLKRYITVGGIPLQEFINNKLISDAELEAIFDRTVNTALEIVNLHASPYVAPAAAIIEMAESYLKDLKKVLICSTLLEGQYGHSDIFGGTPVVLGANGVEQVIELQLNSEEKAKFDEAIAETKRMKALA
Sequence of Calcium-dependent protein kinase 4 (Plasmodium falciparum (isolate 3D7)) (Q8IBS5 whole entry, looked up): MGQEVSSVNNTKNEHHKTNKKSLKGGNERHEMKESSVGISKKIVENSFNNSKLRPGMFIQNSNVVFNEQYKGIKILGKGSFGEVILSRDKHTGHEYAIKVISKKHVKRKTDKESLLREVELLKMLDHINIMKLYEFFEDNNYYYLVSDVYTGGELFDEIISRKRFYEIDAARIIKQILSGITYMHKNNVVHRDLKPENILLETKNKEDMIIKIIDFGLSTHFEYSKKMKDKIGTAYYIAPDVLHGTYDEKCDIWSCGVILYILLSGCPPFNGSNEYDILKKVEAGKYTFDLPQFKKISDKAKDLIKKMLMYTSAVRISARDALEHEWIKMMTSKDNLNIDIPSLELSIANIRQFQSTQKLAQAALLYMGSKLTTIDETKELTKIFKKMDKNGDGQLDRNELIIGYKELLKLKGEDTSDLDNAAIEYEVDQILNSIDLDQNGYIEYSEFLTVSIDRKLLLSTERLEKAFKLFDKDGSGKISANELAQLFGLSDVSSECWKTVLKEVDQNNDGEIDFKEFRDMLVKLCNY
Sequence of Protein kinase 7 (PK7), Plasmodium falciparum 3D7 (PF3D7_0213400) (Q7YTF7 1-343): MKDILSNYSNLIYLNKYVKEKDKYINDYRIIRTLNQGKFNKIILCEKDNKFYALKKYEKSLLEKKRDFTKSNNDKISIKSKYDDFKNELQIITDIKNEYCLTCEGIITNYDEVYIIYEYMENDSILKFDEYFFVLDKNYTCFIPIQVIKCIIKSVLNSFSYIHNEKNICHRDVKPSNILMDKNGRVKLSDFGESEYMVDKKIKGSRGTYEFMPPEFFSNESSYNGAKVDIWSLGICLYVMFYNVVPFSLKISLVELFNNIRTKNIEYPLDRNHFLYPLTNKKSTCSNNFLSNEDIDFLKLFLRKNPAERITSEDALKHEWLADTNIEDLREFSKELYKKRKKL

With `CC(C)N1CCN(C(=O)c2ccc(CN(C)CCCN3CCN(c4cccc(Cl)c4Cl)CC3)s2)CC1`, the growth inhibition in test [1] was 35%; in test [4], 94% (active). For the same compound, the inhibition was 74% (active) in test [2] and 3% in test [3]. Besides, the outcome in test [5], in test [6], in test [7] and in test [8] was inactive.

On to `O=C(Nc1cccc(CN2CCN(C(=O)c3ccccc3)CC2)c1)c1ccco1`, for which the values for the growth inhibition in test [1] and in test [4] were 42% and 95% (active), respectively. In addition, the inhibition in test [2] was 6%; in test [3], -2%. The outcome in test [5], in test [6], in test [7] and in test [8] was inactive.

As for `O=c1cc(NCCCCNCc2ccc(Br)c(Br)c2)[nH]c2ccccc12`, the growth inhibition in test [1] is 14%; in test [4], 98% (active). Also, the figures for the inhibition in test [2] and in test [3] were 13% and 2%, respectively. Further, the result in test [5], in test [6], in test [7] and in test [8] was inactive.

Take `C=C(F)c1sc(CNCCCNc2nc3ccccc3[nH]2)c(C)c1Br`: the growth inhibition is 23% in test [1] and 100% (active) in test [4]. Further, the inhibition in test [2] was 15%; in test [3] it was 3%. For the same compound, the outcome in test [5], in test [6], in test [7] and in test [8] was inactive.

Take `CCNc1cc(C(=O)N[C@@H](Cc2ccccc2)[C@H](O)CNCCc2ccccc2)cc(N2CCCCS2(=O)=O)c1`: the growth inhibition in test [1] was 91% (active); in test [4], 98% (active). In addition, the figures for the inhibition in test [2] and in test [3] were 14% and 7%, respectively. The outcome in test [5], in test [6], in test [7] and in test [8] was inactive.

As for `CN(C)S(=O)(=O)c1cc(-c2ccc3nccc(-c4cccc(S(N)(=O)=O)c4)c3c2)cnc1N`, the figures for the growth inhibition in test [1] and in test [4] were 98% (active) and 100% (active), respectively. Also, the inhibition in test [2] was 35%; in test [3], -2%. The result in test [5], in test [6], in test [7] and in test [8] was inactive.

Turning to `COc1ccccc1C1CN(Cc2coc3ccccc3c2=O)Cc2ccccc2O1` (stereo not given), the growth inhibition was 61% (active) in test [1] and 87% (active) in test [4]. In addition, the inhibition is 4% in test [2] and 2% in test [3]. Also, the result in test [5], in test [6], in test [7] and in test [8] was inactive.

In the case of `NC(N)=NC(=O)Nc1cc(Cl)c(F)c(Cl)c1`, the growth inhibition in test [1] is 64% (active); in test [4], 100% (active). In addition, the inhibition in test [2] was 22%; in test [3] it was -4%. Moreover, the result in test [5], in test [6], in test [7] and in test [8] was inactive.

For the compound `NC(N)=NN=Cc1ccc2ccc3ccccc3c2c1`, the figures for the growth inhibition in test [1] and in test [4] were 89% (active) and 101% (active), respectively. For the same compound, the inhibition in test [2] is 34%; in test [3], 5%. The outcome in test [5], in test [6], in test [7] and in test [8] was inactive.

Regarding `COc1ccc(CNCc2ccc(-c3ccc(-c4nc5ccc(F)cc5[nH]4)cc3)cc2)cc1`, the growth inhibition in test [1] was 83% (active); in test [4] it was 99% (active). For the same compound, the inhibition is 70% (active) in test [2] and 5% in test [3]. In addition, the outcome in test [5], in test [6], in test [7] and in test [8] was inactive.

Take `Cn1nccc1C(=O)NCCNCc1ccc(-c2ccc(-c3nc4ccc(F)cc4[nH]3)cc2)cc1`: the values for the growth inhibition in test [1] and in test [4] were 98% (active) and 101% (active), respectively. Besides, the results for the inhibition in test [2] and in test [3] were 28% and -5%, respectively. Also, the outcome in test [5], in test [6], in test [7] and in test [8] was inactive.

Take `COc1ccc2nccc([C@@H](O)CN3CCC(NCc4cc5ccccn5n4)CC3)c2c1`: the values for the growth inhibition in test [1] and in test [4] were 18% and 99% (active), respectively. Besides, the inhibition in test [2] is 7%; in test [3], -8%. Moreover, the outcome in test [5], in test [6], in test [7] and in test [8] was inactive.

`O=C(Nc1ccc(-c2nc3ccccc3[nH]2)cc1)c1ccc(S(=O)(=O)N2CCCCC2)cc1`: the growth inhibition in test [1] was 6%; in test [4], 95% (active). Further, the results for the inhibition in test [2] and in test [3] were 23% and 2%, respectively. For the same compound, the result in test [5], in test [6], in test [7] and in test [8] was inactive.

On to `CC(C)CNCc1ccc(-c2ccc(CN(CCCN3CCN(C)CC3)C(=O)/C=C/c3ccccc3)cc2)cc1`, for which the growth inhibition in test [1] was 93% (active); in test [4], 99% (active). Moreover, the inhibition in test [2] is 57% (active); in test [3], 3%. In addition, the result in test [5], in test [6], in test [7] and in test [8] was inactive.

With `O=C(Nc1ccc(Cn2ncc(N3CCCNCC3)c(Cl)c2=O)cc1)Nc1ccc(C(F)(F)F)cc1`, the growth inhibition in test [1] is 58% (active); in test [4], 90% (active). Further, the figures for the inhibition in test [2] and in test [3] were 12% and 4%, respectively. For the same compound, the result in test [5], in test [6], in test [7] and in test [8] was inactive.

In the case of `Cc1nnc2c(NC(=O)NC(C)C)cc3cc(-c4ccc(CN5CCCCC5)cc4)ccc3n12`, the growth inhibition was 8% in test [1] and 87% (active) in test [4]. Besides, the inhibition was 70% (active) in test [2] and 1% in test [3]. Besides, the result in test [5], in test [6], in test [7] and in test [8] was inactive.

`CC1(C)N=C(N)N=C(N)N1OCC1COc2ccccc2O1` (stereo not given): the growth inhibition was 66% (active) in test [1] and 96% (active) in test [4]. The values for the inhibition in test [2] and in test [3] were 56% (active) and -1%, respectively. The result in test [5], in test [6], in test [7] and in test [8] was inactive.

For `Cc1[nH]c(C)c(Cc2ccc(Oc3ccc(OC(F)(F)F)cc3)cc2)c(=O)c1Br`, the growth inhibition was 87% (active) in test [1] and 96% (active) in test [4]. Also, the results for the inhibition in test [2] and in test [3] were 29% and -1%, respectively. Besides, the result in test [5], in test [6], in test [7] and in test [8] was inactive.

As for `Nc1nc(Nc2cccc(O)c2)nc2ccccc12`, the growth inhibition was 79% (active) in test [1] and 96% (active) in test [4]. Moreover, the inhibition is 25% in test [2] and 4% in test [3]. The outcome in test [5], in test [6], in test [7] and in test [8] was inactive.

`Cc1cc([N+](=O)[O-])ccc1N1CCN(CCCCNC(=O)c2ccc(NC(=O)c3ccc(Cl)cc3)cc2)CC1`: the results for the growth inhibition in test [1] and in test [4] were -1% and 92% (active), respectively. Also, the inhibition was 33% in test [2] and 2% in test [3]. In addition, the outcome in test [5], in test [6], in test [7] and in test [8] was inactive.

The inhibition is the relative decrease from the control value, in per cent.
